Measurements reported in PubChem BioAssay (NCATS).
Records with an inconclusive call do not appear. Active and inactive are the calls of the source. Calls come from the whole dose curve; as a rule, active = well fitted curve in the direction sought with a large enough effect; inconclusive = small, poorly fitted or top-dose-only effect, or another doubt; inactive = no such curve, though single readings can be large; an effect the other way counts as inactive or inconclusive.

Tests used:
MCC-13 = experiment: qHTS assay to identify novel small-molecules to repurpose for Merkel cell carcinoma treatment (AID 1296009); conditions: MCC and control cell lines, CellTiter-Glo viability, 72 h; series mostly up to 46 µM; note: nearly all actives have a fitted effect of over 60% in size
Summary of the method: (§1)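 CellTiter-Glo luminescence after 72 hr compound exposure at 37 degree celsius gave cell viability. Libraries NPC and MIPE were run as 8- and 11-point dose responses; RLUs normalized to DMSO (negative) and no-cell (cytotoxicity) controls.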

MCC-26 = experiment: as above; conditions: MCC and control cell lines, CellTiter-Glo viability, 72 h; series mostly up to 46 µM
Summary of the method: as §1

MKL-1 = experiment: as above; conditions: MCC and control cell lines, CellTiter-Glo viability, 72 h; series mostly up to 46 µM
Summary of the method: as §1

MKL-2 = experiment: as above; conditions: MCC and control cell lines, CellTiter-Glo viability, 72 h; series mostly up to 46 µM
Summary of the method: as §1

NIH3T3 = experiment: as above; conditions: MCC and control cell lines, CellTiter-Glo viability, 72 h; at 44.8 µM (top of the series) unless noted
Summary of the method: as §1

UISO = experiment: as above; conditions: MCC and control cell lines, CellTiter-Glo viability, 72 h; series mostly up to 46 µM
Summary of the method: as §1

WaGa = experiment: as above; conditions: MCC and control cell lines, CellTiter-Glo viability, 72 h; series mostly up to 46 µM
Summary of the method: as §1

C33A = experiment: Primary qHTS to identify gynecologic anti-cancer compounds using libraries of approved drugs and bioactive compounds (AID 1345084); conditions: Gynecologic cancer cell panel viability, ATPlite luminescence, 48 h; series mostly up to 57.5 µM; note: nearly all actives have a fitted effect of over 55% in size
Summary of the method: (§2)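 Five-concentration response, 48 h; readout is ATP-driven luciferase luminescence.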

CAOV3 = experiment: as above; conditions: Gynecologic cancer cell panel viability, ATPlite luminescence, 48 h; series mostly up to 57.5 µM
Summary of the method: as §2

CASKI = experiment: as above; conditions: Gynecologic cancer cell panel viability, ATPlite luminescence, 48 h; series mostly up to 57.5 µM
Summary of the method: as §2

Es-2 = experiment: as above; conditions: Gynecologic cancer cell panel viability, ATPlite luminescence, 48 h; series mostly up to 57.5 µM
Summary of the method: as §2

HeLa = experiment: as above; conditions: Gynecologic cancer cell panel viability, ATPlite luminescence, 48 h; series mostly up to 57.5 µM
Summary of the method: as §2

Hek293T = experiment: as above; conditions: Gynecologic cancer cell panel viability, ATPlite luminescence, 48 h, control line for the selectivity index; series mostly up to 57.5 µM
Summary of the method: as §2

JEG-3 = experiment: as above; conditions: Gynecologic cancer cell panel viability, ATPlite luminescence, 48 h; series mostly up to 57.5 µM
Summary of the method: as §2

OV90 = experiment: as above; conditions: Gynecologic cancer cell panel viability, ATPlite luminescence, 48 h; series mostly up to 57.5 µM
Summary of the method: as §2

PA-1 = experiment: as above; conditions: Gynecologic cancer cell panel viability, ATPlite luminescence, 48 h; series mostly up to 57.5 µM
Summary of the method: as §2

Tov-21-G = experiment: as above; conditions: Gynecologic cancer cell panel viability, ATPlite luminescence, 48 h; series mostly up to 57.5 µM
Summary of the method: as §2

Tov112D = experiment: as above; conditions: Gynecologic cancer cell panel viability, ATPlite luminescence, 48 h; series mostly up to 57.5 µM
Summary of the method: as §2

SKOV3 = experiment: as above; conditions: Gynecologic cancer cell panel viability, ATPlite luminescence, 48 h; series mostly up to 57.5 µM
Summary of the method: as §2

Measured: Potency

CCOC(=O)c1ccc(NC(=O)CN2CCCCC2)cc1
not listed: SKOV3
inactive: all other assays above

Cc1cc(CCCOc2c(C)cc(-c3noc(C(F)(F)F)n3)cc2C)on1
not listed: WaGa
inactive: all other assays above

CCCCCC1Nc2cc(C(F)(F)F)c(S(N)(=O)=O)cc2S(=O)(=O)N1 (configuration not stated)
inactive: all assays above

O=C(OCC(COC(=O)c1cccnc1)(COC(=O)c1cccnc1)COC(=O)c1cccnc1)c1cccnc1
inactive: all assays above

CC(=O)N(CC(O)CO)c1c(I)c(C(=O)NCCO)c(I)c(C(=O)NCC(O)CO)c1I (configuration not stated)
not listed: SKOV3
inactive: all other assays above

CC(C)(C)c1ccc(C(=O)CCCCl)cc1
not listed: HeLa
inactive: all other assays above

CCCc1c2oc(C(=O)O)cc(=O)c2cc2c(=O)cc(C(=O)O)n(CC)c12
not listed: SKOV3
inactive: all other assays above

CCCCC(O)/C=C(C)/C=C/C=C/C(=O)N1CCCC1=O (configuration not stated)
not listed: SKOV3
inactive: all other assays above

CCOC(=O)Oc1ccc(CCNC(=O)[C@H](CCSC)NC(C)=O)cc1OC(=O)OCC
inactive: all assays above

C#Cc1ccc(-c2ccccc2F)cc1
not listed: CAOV3
inactive: all other assays above

Cn1cc(S(C)=O)c(=O)c2ccc(F)cc21 (configuration not stated)
not listed: OV90
inactive: all other assays above

COc1ccc2c(c1)CCCC2=O
not listed: SKOV3
inactive: all other assays above

CO/N=C(\C(=O)O)c1csc(NC(=O)CCl)n1
inactive: all assays above

Clc1ccc2c(c1)Nc1ccccc1S2
not listed: UISO
inactive: all other assays above

Cn1c(=O)c2c(ncn2CC(=O)O)n(C)c1=O
not listed: SKOV3
inactive: all other assays above

NC(=O)COCCN1CCN(C(c2ccccc2)c2ccc(Cl)cc2)CC1 (configuration not stated)
inactive: all assays above

N#CC1(c2ccc(F)cc2)CCC(=O)CC1
inactive: all assays above

COCCc1ccccn1
inactive: all assays above

CCCCOC(=O)CCCCCCCCC(=O)OCCCC
not listed: CAOV3
inactive: all other assays above

O=c1[nH]c2ccccc2c(=O)n1CCCl
not listed: CAOV3 | HeLa
inactive: all other assays above

CCC1(c2cnc[nH]2)Cc2ccccc2C1
not listed: CAOV3
inactive: all other assays above

CCN(CC)CC(=O)OCC(=O)[C@@]1(O)CC[C@H]2[C@@H]3CCC4=CC(=O)CC[C@]4(C)[C@H]3[C@@H](O)C[C@@]21C
inactive: all assays above

OCc1cccnc1
not listed: CAOV3
inactive: all other assays above

N=C(N)c1ccc(OCCCOc2ccc(C(=N)N)cc2)cc1
not listed: Tov-21-G
inactive: all other assays above

CCCCCOc1ccc(C2SC(=O)NC2=O)cc1OCC (configuration not stated)
not listed: SKOV3
inactive: all other assays above

CC(C)CCCC(C)NCCC(C)C (configuration not stated)
not listed: CASKI
inactive: all other assays above

CCOC(=O)C(=O)CCCCCCl
not listed: CAOV3
inactive: all other assays above

C#CC(C)(CC)OC(=O)c1ccccc1C(=O)O (configuration not stated)
not listed: CAOV3
inactive: all other assays above

CC(=O)Nc1ccc(S(=O)(=O)Nc2cc(C)on2)cc1
not listed: SKOV3
inactive: all other assays above

CCNC(=O)NCCCOc1cccc(CN2CCCCC2)c1
not listed: OV90
inactive: all other assays above
